Results published in PubChem BioAssay AID1224852 (National Center for Advancing Translational Sciences (NCATS), 2016).
Inconclusive results are not listed. Active and inactive are the calls of the source. The call rests on the fitted dose curve; in most records, active means well fitted curve in the direction sought with a large enough effect (not every such curve was filed as active); inconclusive means small, poorly fitted or top-dose-only effect, or effect the other way, or another doubt; inactive means no such curve, though single readings can be large or run the other way.

Assay: Cell viability assay for measurement of the protective activity of small molecules against cell death caused by Zika virus infection in human neural progenitor cells (hNPCs)
Settings: hNPC ZIKV-induced death protection, ATP luminescence, 72 h; series mostly up to 46.1 µM
Source text: National Center for Advancing Translational Sciences [NCATS] Johns Hopkins University School of Medicine Florida State University Assay Overview: Zika virus infection causes cell death in certain cell types including human neural progenitor cells (hNPCs), astrocytes, and astrocytoma cell line (SNB-19). This cell viability assay measures the ATP content (level) in human neural progenitor cells (hNPCs) using a luminescence readout that is proportional to viable cell numbers. Decrease in the luminescence signal after Zika virus infection indicates the cell death caused by Zika virus. Small molecule inhibitors […] the decreased luminescence signal after Zika virus infection, indicating the protective effect of that small molecule on the cell death caused by Zika virus infection. This observed protective effect of small molecules against Zika virus induced cell death may result from inhibition of virus replication or cellular response to the virus infection.
Assay Protocol Summary: The medium for hNPCs consists of DMEM/F12, N2 supplement (ThermoFisher, Cat.# 17502048), NEAA (ThermoFisher, Cat. # 11140050), 2 ug/ml heparin, 2 uM cyclopamine, and B27 (ThermoFisher, Cat. # 17504044). The ATP content assay kit (PerkinElmer, Cat.# 6016731) was used to determine cell viability. The reagent was reconstituted and prepared as described by the manufacturer. Cells were seeded in 384- or 1536-well assay plates and cultured at 37 C with 5% CO2 for 16 to 20 hours. The typical cell seeding density in the 1536-well plate assay is 350 cells/well in 3 ul medium for hNPCs in the tissue cultured treated/PDL coated plates. Compounds were added to cells and incubated for one hour before addition of ZIKV solution to cells (2 FFU/cell). After incubation at 37 C with 5% CO2 for 72 hours, the reagent mixture of the ATP content assay kit was added to each well, followed by incubation at room temperature for 10 minutes. The luminescence intensity of the assay plates was measured using a ViewLux plate reader (PerkinElmer). […] The percentage inhibitions of the decreased cell viability by small molecule inhibitors were then calculated.

SMILES | outcome
CN1CC(=O)N2C(Cc3c([nH]c4ccccc34)[C@H]2c2ccc3c(c2)OCO3)C1=O (stereo partly drawn) | inactive
O=C1C=CC[C@@H]2[C@H]3CCCN4CCC[C@@H](CN12)[C@@H]34 | inactive
COP(=S)(OC)SCN1C(=O)c2ccccc2C1=O | inactive
CC(O)CN1CCN(CC(=O)[O-])CCN(CC(=O)[O-])CCN(CC(=O)[O-])CC1.[Gd+3] (stereo not drawn) | inactive
Oc1ccc([C@H]2CNCc3c2ccc(O)c3O)cc1O | inactive
CC[n+]1c(-c2ccccc2)c2cc(N)ccc2c2ccc(N)cc21 | inactive
S=C(SSC(=S)N1CCCCC1)N1CCCCC1 | inactive
COc1cccc2c1C(=O)c1c(O)c3c(c(O)c1C2=O)C[C@@](O)(C(=O)CO)CC3OC1CC(N2CCOC(OC)C2)C(O)C(C)O1 (stereo partly drawn) | inactive
CC(C)[N+](C)(CCC(C(N)=O)(c1ccccc1)c1ccccc1)C(C)C | inactive
O=c1c2ccccc2[se]n1-c1ccccc1 | inactive
O=S(=O)(CC1CS1)c1ccc(Oc2ccccc2)cc1 (stereo not drawn) | inactive
CN1CC[C@@]2(C)c3cc(OC(=O)Nc4ccccc4)ccc3N(C)[C@@H]12 | inactive
CC(=C(CCOC(=O)C(C)C)SSC(CCOC(=O)C(C)C)=C(C)N(C=O)Cc1cnc(C)nc1N)N(C=O)Cc1cnc(C)nc1N | inactive
CC(C)[C@H]1C(=O)N[C@H](CO)Cc2c[nH]c3cccc(c23)N1C | inactive
COC1(CS(=O)c2ccccc2)CCN(CCc2c[nH]c3ccc(F)cc23)CC1 (stereo not drawn) | inactive
O=C(Nc1ccc(Br)cc1)c1cc(Br)cc(Br)c1O | inactive
CC(C)N[C@@H]1CCn2c(=O)[nH]c3cccc(c32)[C@@H]1O | inactive
Cc1ccc([N+](=O)[O-])[c]2c1[O][Hg]2 | inactive
